Values joined by “and” are separate entries in the source; they are usually repeats but may differ in a detail not shown here. Identical values can stand only once. Like-named read-outs stand apart in the source and are kept apart here.
Legend:
Settings in all cases: concentration: 1 μM, replicates: in singlicate, n = 1
[1] = test system: KIT-autoinhibited
[2] = test system: KIT
[3] = test system: LATS1
[4] = test system: LATS2
[5] = test system: LCK
[6] = test system: LIMK1
[7] = test system: LIMK2
[8] = test system: T1, LKB1
T1 construct: gene STK11

[9] = test system: T2, LOK
T2 construct: gene STK10

[10] = test system: LRRK2
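Also: KINOMEscan kinase panel screen.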

## CN1c2ccc(CNc3ccc(F)cc3)cc2-c2c(cnn2C)S1(=O)=O
[1]
  %Inh: 15%
[2]
  %Inh: 0%
[3]
  %Inh: 0%
[4]
  %Inh: 0%
[5]
  %Inh: 7%
[6]
  %Inh: 0%
[7]
  %Inh: 0%
[8]
  %Inh: 8%
[9]
  %Inh: 0%
[10]
  %Inh: 0%

## Cc1ccc(C(=O)NCC(N)=O)cc1-n1c(C)cc(OCc2ccc(F)cc2F)c(Br)c1=O
[1]
  %Inh: 0%
[2]
  %Inh: 6%
[3]
  %Inh: 13%
[4]
  %Inh: 0%
[5]
  %Inh: 25%
[6]
  %Inh: 16%
[7]
  %Inh: 0%
[8]
  %Inh: 0%
[9]
  %Inh: 26%
[10]
  %Inh: 0%

## N#Cc1c(N2CCOCC2)sc(-c2ccn[nH]2)c1-c1ccc(Cl)cc1
[1]
  %Inh: 1%
[2]
  %Inh: 25%
[3]
  %Inh: 22%
[4]
  %Inh: 15%
[5]
  %Inh: 13%
[6]
  %Inh: 6%
[7]
  %Inh: 0%
[8]
  %Inh: 25%
[9]
  %Inh: 5%
[10]
  %Inh: 0%

## CC(=O)Nc1ccc(COc2ccc(Nc3ccnc4cc(-c5ccccn5)ccc34)cc2)cc1.Cl [GW440148]
[1]
  %Inh: 72%
[2]
  %Inh: 100%
[3]
  %Inh: 0%
[4]
  %Inh: 0%
[5]
  %Inh: 31%
[6]
  %Inh: 0%
[7]
  %Inh: 0%
[8]
  %Inh: 20%
[9]
  %Inh: 7%
[10]
  %Inh: 0%

## CC(C)(C)n1cnc2c(N)ncnc21 [SKF-97359]
[1]
  %Inh: 30%
[2]
  %Inh: 0%
[3]
  %Inh: 24%
[4]
  %Inh: 0%
[5]
  %Inh: 0%
[6]
  %Inh: 0%
[7]
  %Inh: 0%
[8]
  %Inh: 56%
[9]
  %Inh: 0%
[10]
  %Inh: 0%

## O=C(c1ccc(-c2cc(-c3c[nH]nc3-c3ccccn3)ccn2)cc1)N1CCOCC1 [GW812171]
[1]
  %Inh: 29%
[2]
  %Inh: 0%
[3]
  %Inh: 0%
[4]
  %Inh: 0%
[5]
  %Inh: 0%
[6]
  %Inh: 0%
[7]
  %Inh: 0%
[8]
  %Inh: 0%
[9]
  %Inh: 28%
[10]
  %Inh: 0%

## Cc1cccc(Cn2ccn3c(=O)cc(N4CCOCC4)nc23)c1 [GSK2297542]
[1]
  %Inh: 1%
[2]
  %Inh: 38%
[3]
  %Inh: 28%
[4]
  %Inh: 10%
[5]
  %Inh: 26%
[6]
  %Inh: 2%
[7]
  %Inh: 10%
[8]
  %Inh: 21%
[9]
  %Inh: 0%
[10]
  %Inh: 0%

## O=C(NCCNc1ccnc(Nc2ccc(F)cc2)n1)Nc1ccccc1F [GSK1379880]
[1]
  %Inh: 0%
[2]
  %Inh: 48%
[3]
  %Inh: 0%
[4]
  %Inh: 0%
[5]
  %Inh: 15%
[6]
  %Inh: 0%
[7]
  %Inh: 0%
[8]
  %Inh: 0%
[9]
  %Inh: 0%
[10]
  %Inh: 0%

## O=C(NOCC1CC1)c1ccc(F)c(F)c1Nc1ccc(I)cc1Cl
[1]
  %Inh: 0%
[2]
  %Inh: 0%
[3]
  %Inh: 0%
[4]
  %Inh: 7%
[5]
  %Inh: 0%
[6]
  %Inh: 0%
[7]
  %Inh: 0%
[8]
  %Inh: 0%
[9]
  %Inh: 0%
[10]
  %Inh: 0%

## [2H]C([2H])(c1cccc(C(F)(F)F)c1C)n1ccn2c(=O)nc(N3CCOCC3)cc12 [GSK2336394]
[1]
  %Inh: 0%
[2]
  %Inh: 14%
[3]
  %Inh: 11%
[4]
  %Inh: 0%
[5]
  %Inh: 25%
[6]
  %Inh: 15%
[7]
  %Inh: 0%
[8]
  %Inh: 0%
[9]
  %Inh: 0%
[10]
  %Inh: 0%

## O=C(NCCNc1ccnc(Nc2ccc(F)cc2)n1)c1cc2ccccc2s1 [GSK1379874]
[1]
  %Inh: 0%
[2]
  %Inh: 0%
[3]
  %Inh: 0%
[4]
  %Inh: 0%
[5]
  %Inh: 12%
[6]
  %Inh: 0%
[7]
  %Inh: 25%
[8]
  %Inh: 1%
[9]
  %Inh: 0%
[10]
  %Inh: 0%

## O=C(Nc1n[nH]c2cc(-c3cccc(F)c3)ccc12)C1CC1 [SB-735464]
[1]
  %Inh: 1%
[2]
  %Inh: 33%
[3]
  %Inh: 0%
[4]
  %Inh: 18%
[5]
  %Inh: 3%
[6]
  %Inh: 0%
[7]
  %Inh: 0%
[8]
  %Inh: 0%
[9]
  %Inh: 6%
[10]
  %Inh: 0%

## Cl.Cl.Cl.Fc1ccc(-c2ncn(C3CCNCC3)c2-c2ccnc(Nc3ccccc3)n2)cc1 [SB-238039]
[1]; 1 µM
  %Inh: 2% and 0%
[2]; 1 µM
  %Inh: 12% and 0%
[3]; 1 µM
  %Inh: 17% and 16%
[4]; 1 µM
  %Inh: 0% and 12%
[5]; 1 µM
  %Inh: 69% and 32%
[6]; 1 µM
  %Inh: 13% and 0%
[7]
  %Inh: 0%
[8]; 1 µM
  %Inh: 55% and 23%
[9]; 1 µM
  %Inh: 35% and 2%
[10]; 1 µM
  %Inh: 27% and 0%

## CNc1ncnc2[nH]ncc12 [SKF-18355]
[1]
  %Inh: 20%
[2]
  %Inh: 18%
[3]
  %Inh: 0%
[4]
  %Inh: 0%
[5]
  %Inh: 6%
[6]
  %Inh: 0%
[7]
  %Inh: 0%
[8]
  %Inh: 38%
[9]
  %Inh: 0%
[10]
  %Inh: 0%

## COc1cc2ncn(-c3cc(OCc4sccc4Cl)c(C(N)=O)s3)c2cc1OC [GSK448459]
[1]
  %Inh: 0%
[2]
  %Inh: 31%
[3]
  %Inh: 47%
[4]
  %Inh: 0%
[5]
  %Inh: 34%
[6]
  %Inh: 4%
[7]
  %Inh: 0%
[8]
  %Inh: 0%
[9]
  %Inh: 99.1%
[10]
  %Inh: 0%

## Cc1c2ccc(N(C)c3ccnc(Nc4cccc(S(N)(=O)=O)c4)n3)cc2nn1Cc1ccccc1.Cl.Cl [GW787226]
[1]
  %Inh: 86%
[2]
  %Inh: 99.9%
[3]
  %Inh: 6%
[4]
  %Inh: 0%
[5]
  %Inh: 90.7%
[6]
  %Inh: 89%
[7]
  %Inh: 73%
[8]
  %Inh: 48%
[9]
  %Inh: 98.4%
[10]
  %Inh: 0%

## Cc1c(Cn2c(C)nn3c(=O)cc(N4CCOC(C)C4)nc23)cccc1C(F)(F)F (centres unmarked) [GSK2344444]
[1]
  %Inh: 4%
[2]
  %Inh: 1%
[3]
  %Inh: 0%
[4]
  %Inh: 0%
[5]
  %Inh: 20%
[6]
  %Inh: 0%
[7]
  %Inh: 11%
[8]
  %Inh: 0%
[9]
  %Inh: 0%
[10]
  %Inh: 25%

## NCCNS(=O)(=O)c1ccc(-c2ccnc3[nH]ccc23)cc1 [GSK977617]
[1]; 1 µM
  %Inh: 0% and 21%
[2]; 1 µM
  %Inh: 44% and 28%
[3]; 1 µM
  %Inh: 75% and 70%
[4]; 1 µM
  %Inh: 95.8% and 95.9%
[5]; 1 µM
  %Inh: 38% and 3%
[7]; 1 µM
  %Inh: 6% and 12%
[8]; 1 µM
  %Inh: 0% and 2%
[9]; 1 µM
  %Inh: 12% and 0%
[10]; 1 µM
  %Inh: 17% and 0%

## CC(C)(CN)c1nc(-c2ccc(Cl)c(O)c2)c(-c2ccncc2)[nH]1.O=C(O)C(F)(F)F [SB-477794]
[2]; 1 µM
  %Inh: 66% and 58%
[3]; 1 µM
  %Inh: 7% and 39%
[4]; 1 µM
  %Inh: 86% and 89%
[6]; 1 µM
  %Inh: 0% and 2%
[8]; 1 µM
  %Inh: 0% and 31%
[9]; 1 µM
  %Inh: 99.1% and 98.2%

From paper PMC5540273 (PLoS ONE, 2017)
